Hit rate of the full screen: of about 3,400 compounds, about 840 (25%) were called active. Roughly 11% stayed inconclusive and do not appear here. The list is a sample of the results. Potency and affinity values are given separately. Values without a mark were called inactive.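 Rule for the calls: active = fitted half-maximal concentration of signal decrease at or below twice the sample's top tested concentration; inconclusive = flat curve between -70 and -30 percent, or poor fit; inactive = flat within 30 percent, signal rise, or potency above limit.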
Assay: T. gondii growth inhibition with IFN-gamma, dose response, cell-based, ME49Luc, HeLa, luciferase, 72 h (AID 1259418)
Settings: T. gondii ME49Luc in IFN-y HeLa, stronger effect = lower value, -100% = high-dose IFN-γ control wells; at 19.5 µM unless noted

Structure (SMILES) | max activity
COc1cc(NC(=O)CN2CCC3(CC2)N=C(c2cccc(F)c2)C(=O)N3)cc(OC)c1 | -16.9%
Cc1ccc(-c2coc(-c3ccc(NC(=O)Nc4ccc(C)c(F)c4)cc3)n2)c(C)c1 | 14.2%
COc1ccc(-c2nc(Cn3c(=O)c4c(C)cc(C)nc4n(-c4ccccc4)c3=O)c(C)o2)cc1 | -4.82% [at 10 µM]
COc1cccc(C(=O)Nc2ccc(-c3nc(-c4ccccc4)co3)cc2)c1 | -14.9% [at 10 µM]
COc1cccc(C(=O)Nc2ccc(-c3nc(-c4ccc(C)cc4)co3)cc2)c1 | 73.1%
COc1cccc(NC(=O)CN2CCC3(CC2)N=C(c2ccc(F)cc2)C(=O)N3)c1 | -15.6% [at 0.68 µM]
CCOc1ccc(-c2nc3c(s2)CN(S(=O)(=O)c2ccc(C(C)C)cc2)CC3)cc1 | 12.8%
O=C(CC1N=C2c3ccccc3N=C(SCc3cc(=O)n4cc(Cl)ccc4n3)N2C1=O)NCc1ccco1 (stereo unspecified) | 13% [at 10 µM]
Cc1ccc(C(=O)Nc2c(C(=O)N3CCCC3)[nH]c3ccccc23)cc1 | 14.8% [at 2.6 µM]
COc1ccc2c(c1)NC1(CCN(C(=O)Cc3ccc(Cl)cc3)CC1)c1cccn1-2 | 7.11% [at 10 µM]
O=C(Cc1ccc(F)cc1)N1CCC2(CC1)Nc1ccc(Cl)cc1-n1cccc12 | -6.77% [at 5 µM]
CN(C)C(=O)COCc1cncc2c1CCN(c1ccccn1)C2 | 11.3% [at 10 µM]
CCc1nc(OCC(=O)Nc2cccc(SC)c2)c2ccccc2n1 | 9.62% [at 0.16 µM]
CCN1C(=O)CCc2cc(NC(=O)CC(C)C)ccc21 | 6.42% [at 0.35 µM]
O=C(C[C@H]1CC[C@@H]2[C@H](COC[C@H](O)CN2C(=O)c2cc(Cl)cc(Cl)c2)O1)N1CCc2ccccc2C1 | -23.1%
O=C(C[C@@H]1CC[C@H]2[C@@H](COC[C@H](O)CN2Cc2ccc(Oc3ccccc3)cc2)O1)N1CCN(c2ccccc2)CC1 | 16% [at 10 µM]
O=C(C[C@H]1CC[C@H]2[C@@H](COC[C@@H](O)CN2S(=O)(=O)c2ccccc2F)O1)N1CCC(Cc2ccccc2)CC1 | 25.4% [at 10 µM]
O=C(C[C@@H]1CC[C@@H]2[C@H](COC[C@H](O)CN2Cc2ccc3c(c2)OCO3)O1)N1CCCCC1 | 28.4%
COc1ccccc1-c1nc(Cn2nnc(-c3nc(-c4cccc(C)c4)no3)c2C)c(C)o1 | 6.08% [at 0.35 µM]
CCOc1ccc(-c2nc3c([nH]2)c(=O)n(C)c(=O)n3C)cc1OC | 30.3% [at 10 µM]
CC1=NN(C2CCS(=O)(=O)C2)C(=O)C1(Sc1ccccc1)Sc1ccccc1 (stereo unspecified) | -15.9% [at 10 µM]
COc1ccc(CC(=O)Nc2ccc(-c3nc(-c4ccc(C)cc4C)co3)cc2)cc1 | 23.3% [at 0.68 µM]
CN1CCN(Cc2cnc3n2CCN(CC2CCOCC2)C3)CC1 | 10.5%
O=C(C[C@H]1CC[C@H]2[C@@H](COC[C@H](O)CN2Cc2cc(F)ccc2F)O1)NCc1ccc(Oc2ccccc2)cc1 | 17.6% [at 2.6 µM]

Structure (SMILES) | max activity
O=C(C[C@H]1CC[C@@H]2[C@H](COC[C@H](O)CN2Cc2cc(F)ccc2F)O1)NCc1ccc(Oc2ccccc2)cc1 | 17.5% [at 5 µM]
Cc1ccc(C)c(NC(=O)CN2CCC3(CC2)N=C(c2ccc(F)cc2)C(=O)N3)c1 | 21.8% [at 10 µM]
Cc1cccc(-c2nc(CSc3nc4c(c(=O)[nH]3)CN(C(C)C)CC4)c(C)o2)c1 | 19.2% [at 0.68 µM]
O=C(CC1CCCCC1)Nc1ccc(-c2nc(-c3ccccc3)co2)cc1 | 19.4%
Cc1ccc(NC(=O)Nc2ccc(-c3nc(-c4ccccc4)co3)cc2)cc1F | 16.5% [at 0.16 µM]
O=C(Cn1c(=O)c(S(=O)(=O)c2ccccc2)cc2ccccc21)NCc1ccccc1Cl | -23.2% [at 0.16 µM]
CCOC(=O)CNC(=O)Nc1ccc(-c2nc(-c3cc(C)ccc3C)co2)cc1 | 5.17% [at 0.68 µM]
Cc1ccc(CN2CCC3(CC2)N=C(c2ccc(C)cc2)C(=O)N3)cc1 | 12.6% [at 2.6 µM]
Cc1ccc(-c2coc(-c3ccc(NC(=O)C(C)(C)C)cc3)n2)cc1 | 29.4% [at 10 µM]
CCS(=O)(=O)N1[C@H](CO)[C@@H](c2ccc(C#Cc3ccccc3F)cc2)[C@@H]1C#N | 8.21% [at 10 µM]
COc1cccc(CC(=O)Nc2ccc(-c3nc(-c4ccc(C)cc4)co3)cc2)c1 | 20.4%
COCCCN1CCc2nc(SCc3nc(-c4ccccc4OC)oc3C)[nH]c(=O)c2C1 | 25.6% [at 10 µM]
COc1ccc(C(=O)Nc2ccc(-c3nc(-c4ccccc4)co3)cc2)cc1OC | 14.3% [at 0.16 µM]
COC(=O)C1CC23C=CNC4CCC5(c6ccccc6NC15C2C)C43 (stereo unspecified) | 26.5% [at 10 µM]
COc1ccc(-c2nc3c(s2)CN(S(=O)(=O)c2ccc(F)cc2F)CC3)cc1 | 13% [at 5 µM]
COC(=O)c1cccc(NC(=O)Nc2ccc(-c3nc(-c4cc(C)ccc4C)co3)cc2)c1 | 11.4% [at 5 µM]
CCc1cc(C2CCCN2C(=O)Cn2nc(C(F)(F)F)cc2C)on1 (stereo unspecified) | -8.33% [at 5 µM]
Cc1ccccc1-c1nc(CN2CCN(C(=O)Nc3cccc(C)c3C)CC2)c(C)o1 | -5.68% [at 2.6 µM]
COCCCNC(=O)Cn1c(=O)c(S(=O)(=O)c2ccccc2)cc2cc(C)ccc21 | 5.8% [at 2.6 µM]
Cc1ccc(NC(=O)Nc2ccc(-c3nc(-c4cccc(Br)c4)co3)cc2)cc1 | 18.1% [at 0.16 µM]
COc1ccc(NC(=O)N2CCc3nc(-c4ccccc4)sc3C2)c(OC)c1 | 19.6% [at 10 µM]
Cc1ccc(-c2ccc(OCCNC(=O)c3sc(-c4ccccc4)nc3C)nn2)cc1 | 10.9% [at 2.6 µM]
Cc1cc(C2CCCN2C(=O)c2cc(C(F)(F)F)nn2C)on1 (stereo unspecified) | 8.24% [at 1.35 µM]
Cc1nc(-c2ccc(F)cc2)sc1-c1ccc(SCc2ccccn2)nn1 | 11.9%

Structure (SMILES) | max activity
Cc1ccccc1NC(=O)N1C[C@H]2C[C@H](C(=O)NC3CCC3)[C@@H](C1)O2 | 41.9%
Cc1ccc(-c2coc(-c3ccc(NC(=O)Cc4ccccc4C)cc3)n2)cc1 | 19%
COc1cc(NC(=O)Nc2ccc(-c3nc(-c4cc(C)ccc4C)co3)cc2)cc(OC)c1 | 6.94% [at 0.08 µM]
COc1cc(OC)cc(C(=O)Nc2ccc(-c3nc(-c4cc(C)ccc4C)co3)cc2)c1 | 19.3% [at 0.16 µM]
COc1ccc(C(=O)Nc2ccc(-c3nc(-c4ccc(C)cc4C)co3)cc2)cc1 | 25.2% [at 0.35 µM]
COc1ccc(NC(=O)Nc2ccc(-c3nc(-c4ccc(C)cc4C)co3)cc2)cc1 | -20.8% [at 0.16 µM]
COc1ccc(-c2nc3c(s2)CN(S(=O)(=O)c2ccc(C(C)(C)C)cc2)CC3)cc1 | 5.19%
COc1ccc(-c2nc(Nc3ccccc3C)c3ccccc3n2)cc1 | -9.66% [at 10 µM]
COc1ccc(CCNc2ncnc3c2cnn3-c2ccccc2)cc1OC | 24.5% [at 5 µM]
CCSc1ccc2c(c1)N(CCCN1CCN(C)CC1)c1ccccc1S2 | 26.9%
CCOC(=O)Cc1ccc(NC(=O)Nc2ccc(-c3nc(-c4ccccc4)co3)cc2)cc1 | 9.92% [at 2.6 µM]
COc1cc(CN2C[C@@H]3N[C@H](C2)C3c2ccc(-c3ccc(C#N)cc3)cc2)cc(OC)c1 (stereo partly specified) | 27% [at 10 µM]
COc1cccc(-c2ccc(C3[C@H]4CNC[C@@H]3N4Cc3nccs3)cc2)c1 (stereo partly specified) | 51.8% [at 21 µM]
Fc1cccc(-c2ccc(C3[C@H]4CNC[C@@H]3N4Cc3ccccn3)cc2)c1 (stereo partly specified) | 18.9% [at 5 µM]
OC[C@@H]1[C@@H](c2ccc(-c3cccnc3)cc2)[C@@H]2CN(Cc3ccccn3)CCCCN12 | -5.02% [at 1.2 µM]
OC[C@@H]1[C@@H](c2ccc(-c3cccc(F)c3)cc2)[C@@H]2CN(Cc3cncnc3)CCCCN12 | 12.9%
O=C(c1cccs1)N1CCC2(CC1)Nc1cc(F)ccc1-n1cccc12 | 9.34% [at 0.68 µM]
O=C(CCC1Nc2c3ccccc3nc(=S)n2C1=O)NCCN1CCC(Cc2ccccc2)CC1 (stereo unspecified) | 54.5% [at 10 µM]
CCc1ccc2c(c1)cc(S(=O)(=O)c1ccccc1)c(=O)n2CC(=O)NCCCOC | 8.62% [at 10 µM]
COCCN1CCc2nc(SCc3nc(-c4ccccc4OC)oc3C)[nH]c(=O)c2C1 | 14.3% [at 5 µM]
COc1cc(-c2noc(-c3nnn(Cc4nc(-c5ccccc5)oc4C)c3C)n2)ccc1OC(C)C | 9.04% [at 0.16 µM]
CSc1cccc(NC(=O)N2CCc3nc(-c4ccc(C)cc4)sc3C2)c1 | 42.8% [at 10 µM]
O=C(Nc1ccc(-c2nc(-c3ccccc3)co2)cc1)c1ccccc1Cl | 40%
